Of roughly 7,900 targets only a part is listed; those with a hit were picked by preference. About 0.6% of all pairs of compound and target were hits.
compound: C1=CC=C(C=C1)C2=NC(=C(N2)C3=CC=NC=C3)C4=CC(=C(C=C4)Cl)O; assay: log2 fold change, soluble protein after heating vs DMSO (PISA); higher = thermal stabilisation; K562 cells, 10 uM, 30 min; active = over 0.2 and 3.5 SD of the protein, either way, in both replicates (recomputed)
Summary of the method: (§1)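 Quantification of soluble protein used TMTpro 16plex LC-MS/MS, with channel sums equalised. Samples were the supernatant after 21,000xg for 90 min of pooled aliquots from K562 cells (2×10^6 cells/mL) treated with 10 μM compound for 30 min, heated for 3 min over 48°C-58°C, and extracted in PBS with 0.5% NP-40 at 4°C. Values, from duplicates, describe thermal stability against control samples on a log2 fold-change scale.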

UniProt Q69YH5, sequence (Q69YH5 whole entry, looked up): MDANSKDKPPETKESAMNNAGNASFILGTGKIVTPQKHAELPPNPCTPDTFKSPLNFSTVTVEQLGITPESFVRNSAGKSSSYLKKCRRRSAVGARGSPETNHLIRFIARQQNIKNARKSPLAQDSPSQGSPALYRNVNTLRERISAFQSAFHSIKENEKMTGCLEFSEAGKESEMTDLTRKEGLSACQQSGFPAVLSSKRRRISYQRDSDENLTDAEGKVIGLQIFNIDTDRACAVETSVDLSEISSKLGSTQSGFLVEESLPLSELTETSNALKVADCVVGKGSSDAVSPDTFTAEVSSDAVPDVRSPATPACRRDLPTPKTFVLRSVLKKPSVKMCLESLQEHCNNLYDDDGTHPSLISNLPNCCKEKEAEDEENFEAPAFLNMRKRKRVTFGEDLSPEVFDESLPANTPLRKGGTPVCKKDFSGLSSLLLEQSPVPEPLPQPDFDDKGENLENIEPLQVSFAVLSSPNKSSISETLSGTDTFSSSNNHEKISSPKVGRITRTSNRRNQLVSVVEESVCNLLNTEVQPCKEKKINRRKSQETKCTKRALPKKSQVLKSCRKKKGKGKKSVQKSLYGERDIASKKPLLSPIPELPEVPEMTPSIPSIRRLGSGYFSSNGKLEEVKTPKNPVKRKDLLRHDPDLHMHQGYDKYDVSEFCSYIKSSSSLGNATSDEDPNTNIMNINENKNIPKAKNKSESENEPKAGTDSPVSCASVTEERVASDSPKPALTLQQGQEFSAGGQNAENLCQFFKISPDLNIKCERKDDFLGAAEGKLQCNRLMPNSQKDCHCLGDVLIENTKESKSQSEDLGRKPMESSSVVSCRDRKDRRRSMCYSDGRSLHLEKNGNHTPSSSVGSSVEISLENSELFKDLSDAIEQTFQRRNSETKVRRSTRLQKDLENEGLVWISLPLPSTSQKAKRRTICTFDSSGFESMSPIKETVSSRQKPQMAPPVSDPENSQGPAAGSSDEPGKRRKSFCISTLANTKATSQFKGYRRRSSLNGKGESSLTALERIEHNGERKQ
UniProt P30305, sequence (P30305 whole entry, looked up): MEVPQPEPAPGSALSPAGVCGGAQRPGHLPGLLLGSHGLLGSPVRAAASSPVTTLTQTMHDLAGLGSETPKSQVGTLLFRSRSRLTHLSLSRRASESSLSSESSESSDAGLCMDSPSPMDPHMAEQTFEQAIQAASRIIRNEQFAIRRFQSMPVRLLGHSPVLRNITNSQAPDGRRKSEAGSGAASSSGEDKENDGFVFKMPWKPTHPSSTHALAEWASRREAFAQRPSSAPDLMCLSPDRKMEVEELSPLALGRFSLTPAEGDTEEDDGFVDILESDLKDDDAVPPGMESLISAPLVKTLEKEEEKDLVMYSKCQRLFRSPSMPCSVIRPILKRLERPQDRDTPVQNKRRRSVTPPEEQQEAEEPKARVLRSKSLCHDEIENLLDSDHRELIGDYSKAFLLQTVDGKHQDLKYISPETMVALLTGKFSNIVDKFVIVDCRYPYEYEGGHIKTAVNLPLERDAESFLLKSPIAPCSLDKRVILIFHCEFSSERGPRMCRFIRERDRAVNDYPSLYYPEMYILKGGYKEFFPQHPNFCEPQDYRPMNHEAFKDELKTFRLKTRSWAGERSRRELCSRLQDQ
UniProt Q16740, sequence (Q16740 whole entry, looked up): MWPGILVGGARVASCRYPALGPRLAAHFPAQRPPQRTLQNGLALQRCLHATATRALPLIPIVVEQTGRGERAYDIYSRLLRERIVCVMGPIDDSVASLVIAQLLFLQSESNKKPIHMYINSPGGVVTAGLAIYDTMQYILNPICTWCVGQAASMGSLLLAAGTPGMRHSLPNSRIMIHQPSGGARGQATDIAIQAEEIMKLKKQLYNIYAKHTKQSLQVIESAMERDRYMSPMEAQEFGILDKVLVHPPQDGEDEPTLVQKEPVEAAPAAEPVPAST
UniProt Q9HAW4, sequence (Q9HAW4 whole entry, looked up): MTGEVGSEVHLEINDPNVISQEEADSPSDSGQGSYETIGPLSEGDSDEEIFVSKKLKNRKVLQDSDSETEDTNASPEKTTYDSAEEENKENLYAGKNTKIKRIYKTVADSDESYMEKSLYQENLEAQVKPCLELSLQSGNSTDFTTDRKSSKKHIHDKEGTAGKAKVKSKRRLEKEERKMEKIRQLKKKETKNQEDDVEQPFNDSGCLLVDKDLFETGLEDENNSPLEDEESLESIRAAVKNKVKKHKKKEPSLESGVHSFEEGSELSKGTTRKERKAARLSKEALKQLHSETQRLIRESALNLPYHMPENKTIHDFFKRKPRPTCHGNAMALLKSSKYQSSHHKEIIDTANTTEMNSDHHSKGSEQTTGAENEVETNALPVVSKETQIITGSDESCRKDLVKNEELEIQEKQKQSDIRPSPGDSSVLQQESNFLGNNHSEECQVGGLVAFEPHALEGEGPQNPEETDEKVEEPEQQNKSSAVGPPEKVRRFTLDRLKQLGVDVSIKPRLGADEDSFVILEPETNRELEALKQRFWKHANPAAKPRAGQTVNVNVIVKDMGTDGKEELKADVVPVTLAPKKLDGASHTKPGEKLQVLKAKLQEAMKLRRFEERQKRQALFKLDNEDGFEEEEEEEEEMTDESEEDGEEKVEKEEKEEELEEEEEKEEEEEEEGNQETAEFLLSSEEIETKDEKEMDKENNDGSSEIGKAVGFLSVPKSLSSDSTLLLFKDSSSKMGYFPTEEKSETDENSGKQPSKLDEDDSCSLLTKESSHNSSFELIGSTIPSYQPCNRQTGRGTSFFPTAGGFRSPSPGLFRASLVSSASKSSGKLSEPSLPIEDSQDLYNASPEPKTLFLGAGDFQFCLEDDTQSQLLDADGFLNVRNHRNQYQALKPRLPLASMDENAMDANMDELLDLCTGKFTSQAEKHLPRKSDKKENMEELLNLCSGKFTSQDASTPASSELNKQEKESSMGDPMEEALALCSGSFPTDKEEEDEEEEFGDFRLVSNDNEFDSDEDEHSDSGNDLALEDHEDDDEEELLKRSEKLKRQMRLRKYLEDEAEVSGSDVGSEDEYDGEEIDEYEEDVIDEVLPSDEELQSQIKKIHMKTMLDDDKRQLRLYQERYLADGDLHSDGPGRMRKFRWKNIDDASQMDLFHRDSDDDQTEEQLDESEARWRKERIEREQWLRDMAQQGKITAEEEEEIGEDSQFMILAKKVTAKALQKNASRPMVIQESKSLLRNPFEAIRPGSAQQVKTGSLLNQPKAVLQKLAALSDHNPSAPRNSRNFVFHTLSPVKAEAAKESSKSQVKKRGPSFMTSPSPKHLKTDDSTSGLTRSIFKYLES
UniProt O75956, sequence (O75956 whole entry, looked up): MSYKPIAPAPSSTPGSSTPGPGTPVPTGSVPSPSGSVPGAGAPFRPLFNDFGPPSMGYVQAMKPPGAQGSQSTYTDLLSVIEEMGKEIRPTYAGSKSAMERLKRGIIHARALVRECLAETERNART
UniProt Q9Y2V0, sequence (Q9Y2V0 whole entry, looked up): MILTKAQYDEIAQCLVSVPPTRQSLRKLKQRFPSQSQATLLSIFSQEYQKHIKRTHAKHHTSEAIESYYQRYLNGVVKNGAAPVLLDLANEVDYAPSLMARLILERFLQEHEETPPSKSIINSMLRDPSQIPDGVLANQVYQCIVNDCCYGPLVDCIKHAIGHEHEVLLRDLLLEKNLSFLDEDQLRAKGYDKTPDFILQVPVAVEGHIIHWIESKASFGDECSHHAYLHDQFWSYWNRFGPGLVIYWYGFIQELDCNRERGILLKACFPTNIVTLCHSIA
UniProt Q9UBY8, sequence (Q9UBY8 whole entry, looked up): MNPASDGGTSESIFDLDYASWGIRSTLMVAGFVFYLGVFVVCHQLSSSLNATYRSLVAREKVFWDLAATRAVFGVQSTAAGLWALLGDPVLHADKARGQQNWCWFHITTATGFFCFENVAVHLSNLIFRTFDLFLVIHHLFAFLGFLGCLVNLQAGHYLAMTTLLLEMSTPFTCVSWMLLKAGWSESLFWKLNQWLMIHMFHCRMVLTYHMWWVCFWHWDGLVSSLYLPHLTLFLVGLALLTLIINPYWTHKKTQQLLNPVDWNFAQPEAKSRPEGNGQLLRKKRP
UniProt Q13111, sequence (Q13111 whole entry, looked up): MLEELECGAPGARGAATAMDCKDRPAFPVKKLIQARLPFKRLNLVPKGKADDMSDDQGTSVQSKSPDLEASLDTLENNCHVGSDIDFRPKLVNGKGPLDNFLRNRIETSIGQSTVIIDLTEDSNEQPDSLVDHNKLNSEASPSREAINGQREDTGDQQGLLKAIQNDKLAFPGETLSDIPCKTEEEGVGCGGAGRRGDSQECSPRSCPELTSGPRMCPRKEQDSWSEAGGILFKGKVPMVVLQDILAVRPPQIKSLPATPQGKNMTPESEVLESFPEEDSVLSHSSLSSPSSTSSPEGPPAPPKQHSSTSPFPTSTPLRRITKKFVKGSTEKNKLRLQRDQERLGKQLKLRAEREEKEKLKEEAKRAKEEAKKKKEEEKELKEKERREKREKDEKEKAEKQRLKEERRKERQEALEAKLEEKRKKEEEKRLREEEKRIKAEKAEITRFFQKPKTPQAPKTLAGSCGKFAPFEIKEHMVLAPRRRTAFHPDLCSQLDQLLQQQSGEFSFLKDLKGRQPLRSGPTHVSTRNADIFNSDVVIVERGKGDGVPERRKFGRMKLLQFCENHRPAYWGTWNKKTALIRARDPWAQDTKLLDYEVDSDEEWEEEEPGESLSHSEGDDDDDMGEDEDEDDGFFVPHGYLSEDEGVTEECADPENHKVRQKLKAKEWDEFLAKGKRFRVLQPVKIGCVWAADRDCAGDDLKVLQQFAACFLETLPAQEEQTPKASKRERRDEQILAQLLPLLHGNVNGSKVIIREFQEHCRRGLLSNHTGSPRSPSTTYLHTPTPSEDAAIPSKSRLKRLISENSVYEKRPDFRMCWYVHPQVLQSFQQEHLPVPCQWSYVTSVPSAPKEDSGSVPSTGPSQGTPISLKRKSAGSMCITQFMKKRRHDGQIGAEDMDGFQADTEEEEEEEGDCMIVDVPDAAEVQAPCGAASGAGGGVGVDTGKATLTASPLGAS
UniProt Q14061, sequence (Q14061 whole entry, looked up): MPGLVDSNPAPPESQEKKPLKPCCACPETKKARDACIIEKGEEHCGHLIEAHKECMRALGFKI

log2 fold change, inactive:
CLUH, A0A494C0R8 -0.081
CHAF1A (UniProt Q13111) -0.047
CLINT1 isoform 3 (UniProt Q14677) -0.03
CCNC (UniProt P24863) -0.001
CLPP (UniProt Q16740) 0.023
CDK19 (UniProt Q9BWU1) -0.167
CDK5 (UniProt Q00535) -0.02
CLTB (UniProt P09497) 0.069
COG2 (UniProt Q14746) -0.223
C15orf41 (UniProt Q9Y2V0) 0.001
CNOT4 isoform 9 (UniProt O95628) 0.053
C19orf54 (UniProt Q5BKX5) -0.024
CLASP2 (UniProt O75122) 0.286
CCND3 (UniProt P30281) 0.047
CDCA2 (UniProt Q69YH5) -0.002
CDK2AP2 (UniProt O75956) 0.007
CDKN1B (UniProt P46527) -0.1
CORO2A (UniProt Q92828) 0.138
CLUH (UniProt O75153) 0.03
CENPE (UniProt Q02224) 0.072
CCNDBP1 (UniProt O95273) 0.076
CLSPN (UniProt Q9HAW4) -0.062
CLPTM1L (UniProt Q96KA5) -0.002
CLN8 (UniProt Q9UBY8) -0.208
CDC25B isoform 4 (UniProt P30305) -0.007
CDK4 (UniProt P11802) -0.067
CLCN3 (UniProt P51790) -0.01
CEBPZOS (UniProt A8MTT3) 0.03
COX17 (UniProt Q14061) 0.207

compound: C1=CC=C2C(=C1)C3=NNC4=CC=CC(=C43)C2=O; assay: as above
Summary of the method: as §1

log2 fold change, inactive:
CLUH, A0A494C0R8 0.03
CHAF1A (UniProt Q13111) -0.114
CLINT1 isoform 3 (UniProt Q14677) -0.042
CCNC (UniProt P24863) 0.209
CLPP (UniProt Q16740) 0.035
COX7B (UniProt P24311) -0.009
CLN5 (UniProt O75503) 0.15
CDK19 (UniProt Q9BWU1) 0.099
CAV2 (UniProt P51636) 0.057
CLTB (UniProt P09497) 0.028
COG2 (UniProt Q14746) -0.137
C15orf41 (UniProt Q9Y2V0) -0.098
CNOT4 isoform 9 (UniProt O95628) 0.245
C19orf54 (UniProt Q5BKX5) 0.026
CLASP2 (UniProt O75122) -0.106
CCND3 (UniProt P30281) -0.001
CDCA2 (UniProt Q69YH5) -0.033
CDK2AP2 (UniProt O75956) 0
CD84 (UniProt Q9UIB8) 0.033
CDKN1B (UniProt P46527) -0.01
CORO2A (UniProt Q92828) -0.042
CLUH (UniProt O75153) 0.058
CNN3 (UniProt Q15417) 0.016
CDK17 isoform 2 (UniProt Q00537) 0.064
CENPE (UniProt Q02224) 0.444
CCNDBP1 (UniProt O95273) -0.122
CLSPN (UniProt Q9HAW4) -0.027
CLPTM1L (UniProt Q96KA5) -0.037
CMTM3 (UniProt Q96MX0) -0.007
CLN8 (UniProt Q9UBY8) -0.06
CDC25B isoform 4 (UniProt P30305) -0.047
CDK4 (UniProt P11802) 0.032
CLCN3 (UniProt P51790) -0.03
CEBPZOS (UniProt A8MTT3) 0.057
COX17 (UniProt Q14061) 0.404

— the supplement of paper PMC10849652
